{
  "source": "PubChem BioAssay AID1671190",
  "about": "(National Center for Advancing Translational Sciences (NCATS), 2021)",
  "note": "The whole screen tested about 580,000 compounds, of which about 6,100 (1.1%) were called active. Another 15% or so got no clear call; they are omitted. The sample as a whole holds a higher share of actives than the screen did. Values without a mark were called inactive. Calls come from the whole dose curve; as a rule, active = well fitted inhibition curve with a large enough effect; inconclusive = small, poorly fitted or top-dose-only effect, or another doubt; inactive = no such curve, though single readings can be large or run the other way. % is set by controls: 0 for no effect and ±100 for the full control effect; potency is the fitted concentration of half-maximal effect.",
  "data": [
    {"molecular_target": "Polyunsaturated fatty acid lipoxygenase ALOX12 (Homo sapiens) (UniProt P18054)", "sequence (P18054 whole entry, looked up)": "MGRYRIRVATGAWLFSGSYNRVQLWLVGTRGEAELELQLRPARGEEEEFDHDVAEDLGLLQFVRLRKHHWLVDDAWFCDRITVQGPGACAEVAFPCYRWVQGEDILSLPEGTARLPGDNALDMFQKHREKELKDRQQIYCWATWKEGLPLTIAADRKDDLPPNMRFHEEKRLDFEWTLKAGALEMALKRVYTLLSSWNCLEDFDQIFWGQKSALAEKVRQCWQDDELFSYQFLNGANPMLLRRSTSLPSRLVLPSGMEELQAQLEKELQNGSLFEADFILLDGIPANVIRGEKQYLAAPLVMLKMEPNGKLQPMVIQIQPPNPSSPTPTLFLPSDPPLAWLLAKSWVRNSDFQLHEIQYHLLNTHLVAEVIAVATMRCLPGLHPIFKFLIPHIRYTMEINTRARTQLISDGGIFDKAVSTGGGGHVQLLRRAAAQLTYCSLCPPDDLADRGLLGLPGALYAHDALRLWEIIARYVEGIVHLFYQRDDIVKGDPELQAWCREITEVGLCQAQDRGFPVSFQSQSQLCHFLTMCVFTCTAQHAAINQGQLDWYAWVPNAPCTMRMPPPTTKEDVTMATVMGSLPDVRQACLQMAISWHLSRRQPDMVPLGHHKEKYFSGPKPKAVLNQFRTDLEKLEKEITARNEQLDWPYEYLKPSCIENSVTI", "experiment": "Primary qHTS assay for inhibitors of human arachidonate 12S-lipoxygenase (ALOX12): Round 2", "details": "purified 12hLO, xylenol orange hydroperoxide absorbance; series mostly up to 108 µM; activity change, negative = inhibition: at the top concentration", "method_in_brief": "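Purified human 12hLO at 150 nM in 25 mM Hepes, 0.01% Triton X-100, pH 7.0, preincubated 15 min at room temperature with compound. Reaction started with 40 uM arachidonic acid, 30 min at room temperature. Hydroperoxide measured by Fe-xylenol orange, 573/405 nm absorbance ratio.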", "values": [
      {"compound": "O=C(O)c1ccc(S(=O)(=O)Nc2cc(F)ccc2OCC(F)(F)F)cc1", "activity change, negative = inhibition": "-0.0528%"},
      {"compound": "CCCCCCn1c(NC)nc2c1c(=O)[nH]c(=O)n2C", "activity change, negative = inhibition": "-2.64%"},
      {"compound": "CCCc1cc(=O)[nH]c(SCc2ccc(C#N)cc2)n1", "activity change, negative = inhibition": "0%"},
      {"compound": "CCCn1nc(C(=O)Nc2sc3c(c2C(N)=O)CCC3)c2ccccc2c1=O", "activity change, negative = inhibition": "-4.24%"},
      {"compound": "CCCn1nc(C(=O)NC2CCN(C(C)C)CC2)c2ccccc2c1=O", "activity change, negative = inhibition": "3.11%"},
      {"compound": "O=C(Nc1ccccc1NS(=O)(=O)c1cccs1)c1ccc([N+](=O)[O-])cc1", "activity change, negative = inhibition": "-7.02%"},
      {"compound": "COc1ccc(N2CCN(C(=O)CCNC(=O)c3ccc(Br)cc3)CC2)cc1", "activity change, negative = inhibition": "-21.7%"},
      {"compound": "CC(=O)N1CCC(C(=O)N(C)CC(=O)Nc2ccccc2C(F)(F)F)CC1", "activity change, negative = inhibition": "-4.93%"},
      {"compound": "CCS(=O)(=O)n1nc(-c2ccccc2)nc1SCc1ccccc1", "Potency": "28.2 µM (active)"},
      {"compound": "CC(C)OC(=O)c1ccc(NCc2cc(O)ccc2O)cc1Cl", "Potency": "10 µM (active)"},
      {"compound": "CCc1ccc(Nc2ncc3c(n2)CC(c2ccco2)CC3=O)cc1", "note": "(configuration not stated)", "activity change, negative = inhibition": "-1.98%"},
      {"compound": "S=c1[nH]nc2c3c4c(sc3ncn12)CCCC4", "Potency": "0.562 µM (active)"},
      {"compound": "Cc1cc(S(=O)(=O)N2CCCN(C)c3ccccc32)ccc1F", "activity change, negative = inhibition": "-0.0222%"},
      {"compound": "CC(C)CNC(=S)NC(=O)c1ccc(Cl)cc1", "Potency": "8.91 µM (active)"},
      {"compound": "CC1(c2ccccc2)N(Cc2ccc(O)cc2)C(=O)OC12CCN(Cc1ccc(C#N)cc1)CC2", "note": "(configuration not stated)", "activity change, negative = inhibition": "-0.847%"},
      {"compound": "COc1ccccc1C(=O)OCc1ccc(F)cc1", "activity change, negative = inhibition": "1.27%"},
      {"compound": "O=C(Nc1ccccc1Br)c1nc2ccccc2nc1N1CCOCC1", "activity change, negative = inhibition": "23.4%"},
      {"compound": "CSc1cccc(NC(=O)N[C@H]2CCN3C(=O)[C@H](Cc4ccc(F)cc4)NC(=O)[C@@H]3C2)c1", "activity change, negative = inhibition": "-21%"},
      {"compound": "O=C(NCc1ccccc1)c1cc(-c2cccc(Cl)c2)on1", "activity change, negative = inhibition": "-22%"},
      {"compound": "CCC(CC)C(=O)Nc1cccc(C(=O)N2CCCC2)c1", "activity change, negative = inhibition": "5.32%"},
      {"compound": "COc1ccc2[nH]cc(CCNC(=O)CNc3nc(Cl)nc4nc[nH]c34)c2c1", "activity change, negative = inhibition": "-1.89%"},
      {"compound": "Cn1c(=O)n(C)c2cc(SCc3ccco3)c(NC(=O)c3ccc(C(C)(C)C)cc3)cc21", "Potency": "8.91 µM (active)"},
      {"compound": "O=C(c1ccc2c(c1)OCO2)N1CCC(n2c(=O)[nH]c3ccccc32)CC1", "activity change, negative = inhibition": "-25.6%"},
      {"compound": "Cc1cc2cc(-c3c(C)noc3C)nc(NCc3cccnc3)c2o1", "activity change, negative = inhibition": "42.9% [at 176 µM]"},
      {"compound": "CCCOc1ccc(C2C(C(=O)c3ccc(C)o3)=C(O)C(=O)N2CCCn2ccnc2)cc1", "note": "(configuration not stated)", "activity change, negative = inhibition": "-23.1%"},
      {"compound": "CSc1ccc(C(=O)N2CCC(n3nccc3NC(=O)CC(C)C)CC2)cc1", "activity change, negative = inhibition": "0.71%"},
      {"compound": "CCCCCOc1ccc2c(C)c(CCC(C)C)c(=O)oc2c1", "activity change, negative = inhibition": "-5.84%"},
      {"compound": "CCOc1cc2cc(C(=O)c3cc(C)ccc3O)cnc2cc1OCC", "activity change, negative = inhibition": "-39.3%"},
      {"compound": "C/C(=N\\NC(N)=S)c1cccnc1", "activity change, negative = inhibition": "-6.29%"},
      {"compound": "CCC(=O)Nc1ccc2nnc(-c3ccc(C(=O)Nc4ccc(OC)cc4)cc3)n2c1", "activity change, negative = inhibition": "1.26%"},
      {"compound": "Cc1cnc(-c2ccccc2)n1CCNC(=O)CCC1CCCC1", "activity change, negative = inhibition": "7.92%"},
      {"compound": "COc1ccc(CCNc2ncnc3c2cnn3-c2ccc(C)cc2)cc1", "Potency": "28.2 µM (active)"},
      {"compound": "O=C(COC(=O)c1cnccn1)Nc1cccc2ccccc12", "activity change, negative = inhibition": "-1.25%"},
      {"compound": "COc1cccc(CN2CCCN(Cc3ccncc3)C(c3ccccc3)CC(=O)NCC2)c1OC", "note": "(configuration not stated)", "activity change, negative = inhibition": "67.7%"},
      {"compound": "CC(=O)c1ccc(NC(=O)C(C)Sc2nnc(-c3ccco3)n2-c2ccccc2)cc1", "note": "(configuration not stated)", "activity change, negative = inhibition": "7.66%"},
      {"compound": "CCNC(=O)C1CCCN1S(=O)(=O)c1ccc(Br)s1", "note": "(configuration not stated)", "activity change, negative = inhibition": "4.48%"},
      {"compound": "Cc1cccc(OCCn2c(CN3CCCCC3)nc3ccccc32)c1", "activity change, negative = inhibition": "5.02%"},
      {"compound": "O=C(c1ccc2c(c1)OCO2)N1CCC2(C1)C(=O)Nc1ccccc12", "note": "(configuration not stated)", "activity change, negative = inhibition": "5.73% [at 6.33 µM]"},
      {"compound": "COc1ccc(-c2cc(N3CCN(C(=O)c4cc(OC)cc(OC)c4)CC3)n[nH]2)cc1", "activity change, negative = inhibition": "55.9%"},
      {"compound": "COCc1nc(CCNC(=O)CCc2ccccc2)no1", "activity change, negative = inhibition": "-2.64%"},
      {"compound": "CNC(=O)CNC(=O)c1n[nH]c(=O)c2ccccc12", "activity change, negative = inhibition": "32.6%"},
      {"compound": "COc1ccc(NC(=O)c2nn(C)c(=O)c3ccccc23)cc1OC(F)F", "activity change, negative = inhibition": "11.9%"},
      {"compound": "CCCN1C2=C(C(=O)CCC2)C(c2ccc(O)c(Br)c2)C2=C1CCCC2=O", "activity change, negative = inhibition": "0.376%"},
      {"compound": "CC(C)c1ccc(/C=C(/C#N)c2nc3ccccc3[nH]2)cc1", "activity change, negative = inhibition": "-19.9%"},
      {"compound": "O[C@H]1C[C@H](c2ccc(Cl)cc2)N(Cc2cccs2)C[C@@H]1n1cc(C2CC2)nn1", "Potency": "44.7 µM (active)"},
      {"compound": "COc1ccc(/C=C/C2=CC(C)(C)NC(=S)N2)c(OC)c1", "Potency": "39.8 µM (active)"},
      {"compound": "CC(C)=CCc1ccc(O)c(=O)cc1C(C)C", "Potency": "25.1 µM (active)"},
      {"compound": "CNC(=O)C(C)(C)N1CCC[C@H]1C(=O)N(C)Cc1ccccc1", "activity change, negative = inhibition": "-3.65% [at 176 µM]"},
      {"compound": "Cc1noc(C)c1C(=O)N1CCCC2(Cc3ccccc3CN2C(=O)C2CCCC2)C1", "note": "(configuration not stated)", "activity change, negative = inhibition": "2.72% [at 12.5 µM]"},
      {"compound": "CCOC(=O)N1CCN(C(=O)c2ccc(N3C(=O)CCS3(=O)=O)cc2)CC1", "activity change, negative = inhibition": "29.3%"},
      {"compound": "Cc1ccc(N2NC(=O)/C(=C/C=C/c3ccco3)C2=O)cc1C", "Potency": "39.8 µM (active)"},
      {"compound": "Cc1cc(NC(=O)CCN2CCN(Cc3ccccc3)CC2)ccc1Br", "Potency": "3.16 µM (active)"}
    ]}
  ]
}
